Active and inactive are the calls of the source. Rule for the calls: active = hit-call score of the fitted dose curve at least 0.9, where 1 is the maximum; inactive = score below 0.9.
Assay: ATG_MRE_CIS: Attagene CIS-FACTORIAL HepG2 Assay for human Metal Responsive Element (MRE) (AID 2282954)
Details: HepG2 MRE cis-reporter transcription, Attagene multiplex; actives raise or lower the signal
Experimental: ATG_CIS is a cell-based, multiplexed-readout assay that uses HepG2, a human liver cell line, with measurements taken at 24 hours after chemical dosing in a 24-well plate.ATG_MRE_CIS is one of 52 assay component(s) measured or calculated from the ATG_CIS assay. It is designed to make measurements of mRNA induction, a form of inducible reporter, as detected with fluorescence intensity signals by Reverse transcription polymerase chain reaction (RT-PCR) and Capillary electrophoresis technology.Data from the assay component ATG_MRE_CIS was analyzed into 1 assay endpoint. This assay endpoint, ATG_MRE_CIS, was analyzed with bidirectional fitting relative to DMSO as the negative control and baseline of activity. Using a type of inducible reporter, measures of mRNA for gain or loss-of-signal activity can be used to understand the reporter gene at the transcription factor-level as they relate to the gene MTF1. Furthermore, this assay endpoint can be referred to as a primary readout, because this assay has produced multiple assay endpoints where this one serves a reporter gene function. To generalize the intended target to other relatable targets, this assay endpoint is annotated to the dna binding intended target family, where the subfamily is zinc finger.
Human liver HepG2 cells are transiently transfected with multiple reporter transcription units (MRTUs) in 6-well plates using FuGene 6 reagent (Roche; 3 ml FuGene/1 mg DNA). The MRTU constructs are regulated by a cis-regulating element (promoter). […] A major difference between the CIS and TRANS system is that in CIS activities of endogenous TFs are measured, whereas the TRANS assay evaluates changes in activities of exogenous, chimeric NR-Gal4 proteins. […] At the end of 24 hour incubation, total RNA was isolated using TriZol reagent (Invitrogen). The isolated RNA is then reverse-transcribed using oligo(dT) primer and Mo-MLV reverse transcriptase (Invitrogen) with DNAse I (Ambion) treatment for 30 min. The one-tenth of the produced cDNA was amplified by PCR using Taq DNA polymerase (Invitrogen) and two reporter sequence-specific primers. The PCR products were fluorescently labeled by primer extension with 6-arboxyfluorescein (6-FAM) 5'-labeled reporter sequence-specific primer (2 min at 95 C, 20 s at 68 C and 10 min at 72 C) and these products were digested with 5U of HpaI (New England Biolabs) for 2h at 37 C. The fragments were purified using Qiaquick PCR columns (Qiagen), analyzed on an ABI 3130xL genetic analyzer (Applied Biosystems) with peak positions identified by using a set of X-rhodamine (ROX)-labeled MapMarker1000 molecular weight standards (BioVentures). The raw capillary electrophoresis data was processed using Attagraph software (Attagene).

Row | Structure (SMILES) | outcome | AC50
1 | CCC1CCC(=O)O1 (stereo not given) | inactive | –
2 | CC=Cc1ccc2c(c1)OCO2 | inactive | –
3 | Oc1ccc(Cl)cc1 | inactive | –
4 | CC(Cc1ccc(C(C)(C)C)cc1)CN1C[C@@H](C)O[C@@H](C)C1 (stereo not given in full) | – | 24.2 µM (active)
5 | CC(C)[C@@H](C(=O)O[C@@H](C#N)c1cccc(Oc2ccccc2)c1)c1ccc(Cl)cc1 | inactive | –
6 | O=C(O)c1cc[c]([Hg][Cl])cc1 | – | 7.75 µM (active)
7 | O=S(=O)(c1ccccc1)c1ccccc1 | inactive | –
8 | [Cl][Sb]([Cl])[Cl] | inactive | –
9 | O=C1C(Cl)=C(Cl)C(=O)C(Cl)=C1Cl | inactive | –
10 | COC(C)(C)CCC[C@H](C)C/C=C/C(C)=C/C(=O)OC(C)C | – | 36.6 µM (active)
11 | Cc1ccccc1CCl | inactive | –
12 | CCC(C)c1cc(C(C)(C)C)cc(-n2nc3ccccc3n2)c1O (stereo not given) | inactive | –
13 | N#CCCCl | inactive | –
14 | CCCCCc1cc(O)cc(O)c1 | – | 100 µM (active)
15 | CCC[N+](=O)[O-] | inactive | –
16 | Nc1ccc([N+](=O)[O-])cc1N | inactive | –
17 | CCCOC(=O)c1ccccc1C(=O)OCCC | inactive | –
18 | O=[N+]([O-])O | inactive | –
19 | C=Cc1cccc(CCl)c1 | inactive | –
20 | CCCCNP(N)(N)=S | inactive | –

Row | Structure (SMILES) | outcome | AC50
21 | CN1C[C@H](C(=O)N[C@]2(C)O[C@@]3(O)[C@@H]4CCCN4C(=O)[C@H](Cc4ccccc4)N3C2=O)C=C2c3cccc4[nH]cc(c34)C[C@H]21 | inactive | –
22 | BrCBr | inactive | –
23 | O=C1Nc2ccc(Cl)cc2C(c2ccccc2)=NC1O (stereo not given) | inactive | –
24 | Cc1ccc(OP(=O)(Oc2ccc(C)cc2)Oc2ccc(C)cc2)cc1 (tested in a mixture with another compound) | inactive | –
25 | Cc1ccc(N(SC(F)(Cl)Cl)S(=O)(=O)N(C)C)cc1 | – | 15.8 µM (active)
26 | O=C=Nc1ccccc1 | inactive | –
27 | C#CC1(O)CCCCC1 | inactive | –
28 | CC(O)CN(CC(C)O)CC(C)O (stereo not given) | inactive | –
29 | C[N+](C)(C)CC(=O)O | inactive | –
30 | ClCCCCCCCl | inactive | –
31 | COC(=O)c1ccccc1S(=O)(=O)NC(=O)Nc1nc(C)cc(C)n1 | inactive | –
32 | O=CNC(N1CCN(C(NC=O)C(Cl)(Cl)Cl)CC1)C(Cl)(Cl)Cl (stereo not given) | inactive | –
33 | C[N+](=O)[O-] | inactive | –
34 | CCCCCCC1CCOC1=O (stereo not given) | inactive | –
35 | Nc1cc(Cl)cc(Cl)c1 | inactive | –
36 | O=P(O)(Oc1ccccc1)Oc1ccccc1 | inactive | –
37 | O=C(O)CCCc1ccc(N(CCCl)CCCl)cc1 | inactive | –
38 | c1ccc2c(c1)CCCC2 | inactive | –
39 | C=CCO | inactive | –
40 | Cc1cc(C)c(C2=C(OC(=O)CC(C)(C)C)C3(CCCC3)OC2=O)c(C)c1 | – | 76 µM (active)

Reference: PubChem BioAssay (EPA / NIEHS)
